Records with an inconclusive call do not appear. A call without a number means that no potency is given here. Calls of active or inactive are those of the source. Calls come from the whole dose curve; as a rule, active = well fitted inhibition curve with a large enough effect; inconclusive = small, poorly fitted or top-dose-only effect; inactive = flat fitted curve, though single readings scatter.
Target: Calcium and integrin-binding protein 1 (Homo sapiens) (UniProt Q99828)
Assay: Primary qHTS for Identification of Calcium Integrin Binding Protein 1 (CIB1) Competitor (AID 1508620);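 note: GST tagged CIB1 binding a fluorescein labelled alphaIIb integrin peptide tracer; top concentration of the series differs between compounds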
Conditions: CIB1-GST / FITC-alphaIIb peptide fluorescence polarization; series mostly up to 57.7 µM
In short: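 CIB1-GST (1 uM final) and compound incubated 15 min at room temperature before adding FITC-alphaIIb peptide tracer (100 nM final). Competition for binding read by fluorescence polarization (ex 480, em 540) after another 15 min at room temperature.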

Chain of Calcium and integrin-binding protein 1 (Homo sapiens) (Q99828 whole entry, looked up): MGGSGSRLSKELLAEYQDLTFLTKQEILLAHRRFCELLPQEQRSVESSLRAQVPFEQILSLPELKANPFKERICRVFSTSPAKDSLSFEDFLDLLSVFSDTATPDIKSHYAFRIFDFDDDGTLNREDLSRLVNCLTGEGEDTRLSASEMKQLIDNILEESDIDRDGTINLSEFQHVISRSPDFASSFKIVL

Compound | Potency
O=C(O)C1=CO[C@@H](O[C@@H]2O[C@H](CO)[C@H](O)[C@H](O)[C@H]2O)[C@@H]2C(CO)=CC[C@H]12 | inactive
COc1ccc2nc3cc(Cl)ccc3c(Nc3cc(CN4CCCC4)c(O)c(CN4CCCC4)c3)c2n1 | inactive
CC(C)(F)C[C@H](N[C@@H](c1ccc(-c2ccc(S(C)(=O)=O)cc2)cc1)C(F)(F)F)C(=O)NC1(C#N)CC1 | inactive
O=C1NC(=O)C(=Cc2ccc(-c3ccc(F)cc3O)o2)S1 | inactive
CNC1CCC(N(Cc2cccc(-c3ccncc3)c2)C(=O)c2sc3ccccc3c2Cl)CC1 (stereo unspecified) | inactive
CCC(=O)NCC[C@@H]1CCc2ccc3c(c21)CCO3 | inactive
CCCCC(C=O)NC(=O)C(CC(C)C)NC(=O)OCc1ccccc1 (stereo unspecified) | inactive
OCCn1cc(-c2ccc3c(c2)CCC3=NO)c(-c2ccncc2)n1 | inactive
Cc1cn([C@@H]2C[C@@H](O)[C@H](CO)O2)c(=O)[nH]c1=O | inactive
CNC(=O)[C@H](Cc1ccccc1)NC(=O)[C@H](CC(C)C)[C@H](CSc1cccs1)C(=O)NO | inactive
O=c1[nH]c(=O)n([C@H]2C[C@@H](O)[C@@H](CO)O2)cc1C(F)(F)F | inactive
N=C1SC(=Cc2ccc(-c3ccc4c(c3)C(=O)NC4=O)o2)C(=O)N1c1ccc(Br)cc1 | inactive
CN1CCN(c2cccc(Nc3nc4c(-c5ccc(S(C)(=O)=O)cc5)cccn4n3)c2)CC1 | inactive
CC[C@]1(O)C[C@H]2CN(CCC3=c4ccccc4=N[C]3[C@@](C(=O)OC)(c3cc4c(cc3OC)N(C)[C@H]3[C@@](O)(C(N)=O)[C@H](O)[C@]5(CC)C=CCN6CC[C@]43[C@@H]65)C2)C1 | inactive
Cc1cnc(Nc2cccc(CN3CCOCC3)c2)nc1Nc1cccc(S(=O)(=O)NC(C)(C)C)c1 | inactive
O=C1Nc2ccc(I)cc2C1=Cc1cc(Br)c(O)c(Br)c1 | inactive
CCCCn1c(=O)n(Cc2ccccc2F)c(=O)c2[nH]c(Cc3ccc(NC(C)=O)cc3)nc21 | inactive
Oc1cc(O)cc(C=Cc2ccc(O)c(O)c2)c1 | inactive

Compound | Potency
COc1ccc(-c2cc3nccn3c(Nc3ncccc3C(N)=O)n2)cc1OC | inactive
COc1cc2nc(-c3cc(F)ccc3O)nc(N[C@@H]3CNC[C@@H]3C(C)(C)O)c2cc1OC | inactive
O=C1CCCC(=O)C1C(=O)c1ccc(C(F)(F)F)cc1[N+](=O)[O-] | inactive
CCC(C)SSc1ncc[nH]1 (stereo unspecified) | inactive
Cc1ccc(C(=O)N(CCCN)[C@@H](c2oc3cc(Cl)ccc3c(=O)c2Cc2ccccc2)C(C)C)cc1 | inactive
c1ccc(-c2oc3ncnc(NC[C@@H]4CCCO4)c3c2-c2ccccc2)cc1 | inactive
C[C@H](CCC(=O)O)[C@H]1CC[C@H]2[C@H]3[C@@H](CC[C@]12C)[C@@]1(C)CC[C@@H](O)C[C@H]1C[C@@H]3O | inactive
Cc1ccc2c(=O)c3cccc(CC(=O)O)c3oc2c1C | inactive
Cc1cc(C(C)Nc2ccccc2)c2nc(N3CCOCC3)cc(=O)n2c1 (stereo unspecified) | inactive
O=C(Nc1cccc(C(F)(F)F)c1)Nc1cc(S(=O)(=O)NC2CC2)ccc1-c1ccsc1 | inactive
O=C(c1ccc(F)c(F)c1Nc1ccc(I)cc1F)N1CC(O)([C@H]2CCCCN2)C1 | inactive
COc1ccc2c(c1)CC[C@H]1[C@@H]2CC[C@]2(C)[C@@H](NCCCCCCN3C(=O)C=CC3=O)CC[C@H]12 | inactive
Cc1[nH]c(C=C2C(=O)Nc3ccc(S(=O)(=O)N(C)c4cccc(Cl)c4)cc32)c(C)c1C(=O)N1CCN(C)CC1 | inactive
C[C@@H]1CC=CC=CC=CC=C[C@@H](O[C@@H]2O[C@H](C)[C@@H](O)[C@H](N)[C@H]2O)C[C@@H]2O[C@](O)(C[C@@H](O)C[C@@H]3O[C@@H]3C=CC(=O)O1)C[C@H](O)[C@@H]2C(=O)O | inactive
C[C@]12CC[C@@H]3c4ccc(O)cc4CC[C@H]3[C@H]1[C@@H](O)[C@@H](O)[C@H]2O | inactive
CN1C(=O)C(Cc2c[nH]c3ccccc23)NC1=S (stereo unspecified) | inactive
COC(=O)Nc1ccc(-c2nc(N3CCOCC3)c3cnn(C4CCN(C(=O)OC)CC4)c3n2)cc1 | inactive
Nc1ccn([C@@H]2O[C@H](CO)[C@@H](O)[C@H]2O)c(=O)n1 | inactive
